The text below walks through data of PubChem BioAssay AID1347076 (National Center for Advancing Translational Sciences (NCATS), 2019).

Out of some 400,000 compounds screened, about 13,000 (3.2%) were called active. Inconclusive results (about 18%) are left out. Only a selection was taken, and actives are over-represented in it overall. Values without a mark were called inactive. Calls follow the shape of the dose curve; as a rule, active = well fitted cell-killing curve with a large enough effect; inconclusive = small, poorly fitted or top-dose-only effect, or effect the other way; inactive = flat fitted curve, though single readings scatter.
% is scaled to controls: 0 for no effect and ±100 for the full control effect; potency is read from the fitted curve at half-maximal effect.

A short description of the experiment: qHTS assay for MDR1-selective chemotherapeutics: Primary screen using the drug-selected MDR subline cells KB-V1. Also: nearly all actives have a fitted effect of over 60% in size. To be noted: KB-V1 MDR cells viability, CellTiter-Glo, 72 h; series mostly up to 46.1 µM; activity change, negative = cytotoxicity: at the top concentration. In short, it runs like this: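 Luminescent ATP read-out (CellTiter-Glo, 10 min) measures survival of drug-selected KB-V1 MDR cells after 72 h, 37 degrees C compound exposure. Medium: phenol-red-free DMEM, 10% FBS. Values from fitted concentration-response curves.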
For `O=C(CSc1nc2ccccc2c(=O)n1CCCO)NC1CC1`, the “activity change, negative = cytotoxicity” value is 5.65%.

Take `COc1ccc(NC(=O)c2sc(=O)n(Cc3ccc(S(=O)(=O)N(C)C)cc3)c2C)cc1`: the Potency is 9.2 µM (active).

As for `COc1cccc(Nc2nc(N)c([N+](=O)[O-])c(NCc3ccco3)n2)c1`, the “activity change, negative = cytotoxicity” value was -1.12%.

For `Cc1ccc(-c2ccc(C3=CC(=O)CC(C)(C)C3=O)cc2)cc1`, the “activity change, negative = cytotoxicity” value is -4.78%.

For `COc1ccc(-c2ccc(Nc3ccc(S(=O)(=O)N4CCCC4)cc3)nn2)cc1OC`, the Potency was 13 µM (active).

Turning to `CC1CCc2c(sc3nc4n(c(=O)c23)CCS4)C1` (stereo not drawn), the “activity change, negative = cytotoxicity” value is -10.8%.

For the compound `O=C(CSc1nnc2scc(-c3ccc(F)cc3)n12)NCc1ccco1`, the “activity change, negative = cytotoxicity” value is -5.87%.

On to `COc1ccc(C(O)c2nc(-c3ccc4c(c3)OCO4)cs2)cc1` (stereo not drawn), for which the “activity change, negative = cytotoxicity” value was 2.33%.

For the compound `COc1cccc(-c2nnc(SCC(=O)N3CCC(C)CC3)o2)c1`, the “activity change, negative = cytotoxicity” value was 5.37%.

`O=C(Nc1ccc2nc(SCC(=O)N3CCc4ccccc43)sc2c1)c1ccccc1F`: the “activity change, negative = cytotoxicity” value was 4.97%.

Consider `Cc1ccc(-c2ccc(CN3C(C(C)C)C(=O)N(Cc4cn(CCC5OCCCO5)nn4)CCS3(=O)=O)cc2)cc1` (stereo not drawn), for which the “activity change, negative = cytotoxicity” value was -14.7%.

Consider `COc1ncnc2c1ncn2CCCNCCN1CCOCC1`, for which the “activity change, negative = cytotoxicity” value is 70.3%.

With `Cc1ccc(NC(=O)N2CCC(C(=O)NCc3ccc(F)cc3)CC2)cc1`, the Potency is 18.4 µM (active).

On to `CC(C)(C)C(=O)c1c(N)[nH]c(C(=O)c2ccccc2)c1-c1ccc(F)cc1`, for which the “activity change, negative = cytotoxicity” value is -12.2%.

In the case of `C[C@H](CO)N1C[C@H](C)[C@H](CN(C)C(=O)c2ccncc2)OCc2ccccc2-c2c(n(C)c3ccccc23)C1=O`, the “activity change, negative = cytotoxicity” value is 0.888%.

Take `COc1cccc(CNCc2c(C(=O)O)n(Cc3ccc(C)cc3)c3cc(C)ccc23)c1OC`: the “activity change, negative = cytotoxicity” value is -12.2%.

In the case of `Cc1ccccc1CS(=O)(=O)CC1(O)CCN(C(=O)c2cccc(C(F)(F)F)c2)CC1`, the Potency is 14.6 µM (active).

Turning to `CC(C)CCNC(=O)c1[nH]c(C(F)(F)F)nc1-c1ccccc1`, the “activity change, negative = cytotoxicity” value is -16.3%.

As for `CCCN1CCN(C(=O)CCCNC(=O)c2ccc(Cl)cc2)CC1`, the “activity change, negative = cytotoxicity” value is -6.51%.

On to `COc1ccc(N2C(=O)CS(=O)(=O)C23C(=O)N(Cc2ccc(C)cc2)c2ccccc23)cc1Cl` (stereo not drawn), for which the “activity change, negative = cytotoxicity” value was 3.01%.

As to `Nc1nc2cc(Cl)ccc2n1N`, the “activity change, negative = cytotoxicity” value was 0.774%.

Consider `CC(C)CC(=O)N=C1SC2CS(=O)(=O)CC2N1CCc1ccccc1` (stereo not drawn), for which the Potency is 13 µM (active).

As for `CCOc1ccc(C2C(C(=O)NC)=C(C)Nc3nc4ccccc4n32)cc1OC` (stereo not drawn), the “activity change, negative = cytotoxicity” value was -6.45%.

With `OCCn1c(-c2ccccc2)csc1=Nc1ccccc1`, the Potency was 14.6 µM (active).

With `Cc1ccc(F)c(S(=O)(=O)NC(=O)C2(C)CCN2C(=O)c2ccco2)c1` (stereo not drawn), the “activity change, negative = cytotoxicity” value was 2.85%.

Take `Cc1nc(-c2ccc(F)cc2)c(CC(=O)Nc2cccc(S(=O)(=O)N3CCOCC3)c2)s1`: the “activity change, negative = cytotoxicity” value was -8.88%.

In the case of `CC(C)c1cc(C(=O)NC2CCCCCC2)c2ccccc2n1`, the “activity change, negative = cytotoxicity” value is -27.2%.

Regarding `COc1ccc(NC(=O)CN(C)C(=O)c2cc(C3CC3)nn2-c2ccccc2)cc1`, the “activity change, negative = cytotoxicity” value is -6.56%.
